# About 2,000 (36%) of roughly 5,500 compounds were called active. About 18% were inconclusive and are not listed. The list shows a part of the results. Values without a mark were called inactive. No stated cut-off is given here; in the data, active means normalized growth mostly below about 0.91 (no sharp cut-off); inconclusive means no clear call, values can overlap the other calls; inactive means mostly above about 0.92.
# Test: chemical genetic growth profiling, strain panel (AID 1159580);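 further: tested at 20 µM; growth read once vehicle control cultures reached saturation at 30 °C; 1 = growth at the plate median or of vehicle wells; lower values mean less growth of the strain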
# Conditions: S. cerevisiae deletion strains, growth OD
# [1] = locus YAL021C, strain ccr4, active compounds read low
# [2] = locus YAL026C, strain drs2, active compounds read low
# [3] = locus YAL030W, strain snc1, active compounds read low
# [4] = locus YBL061C, strain skt5, active compounds read low
# [5] = locus YBR009C, strain hhf1, active compounds read low
# [6] = locus YBR023C, strain chs3, active compounds read low
# [7] = locus YBR171W, strain sec66, active compounds read low
# [8] = locus YBR231C, strain swc5, active compounds read low
# [9] = locus YBR279W, strain paf1, active compounds read low
# [10] = locus YCL011C, strain gbp2, active compounds read low
# [11] = locus YCL016C, strain dcc1, active compounds read low
# [12] = locus YCL061C, strain MRC1, active compounds read low
# [13] = locus YCL069W, strain vba3, active compounds read low
# [14] = locus YCR088W, strain abp1, active compounds read low
# [15] = locus YDL005C, strain med2, active compounds read low
# [16] = locus YDL040C, strain nat1, active compounds read low
# [17] = locus YDR001C, strain nth1, active compounds read low
# [18] = locus YDR069C, strain doa4, active compounds read low
# [19] = locus YDR137W, strain rgp1, active compounds read low
# [20] = locus YDR159W, strain sac3, active compounds read low
# [21] = locus YDR297W, strain sur2, active compounds read low
# [22] = locus YDR334W, strain swr1, active compounds read low
# [23] = locus YDR335W, strain msn5, active compounds read low
# [24] = locus YDR392W, strain spt3, active compounds read low
# [25] = locus YEL003W, strain gim4, active compounds read low
# [26] = locus YEL037C, strain rad23, active compounds read low
# [27] = locus YEL061C, strain CIN8 (second series), active compounds read low
# [28] = locus YER015W, strain faa2, active compounds read low
# [29] = locus YER016W, strain bim1, active compounds read low
# [30] = locus YER111C, strain swi4, active compounds read low
# [31] = locus YER155C, strain BEM2 (second series), active compounds read low
# [32] = locus YFR010W, strain ubp6, active compounds read low
# [33] = locus YGL167C, strain pmr1, active compounds read low
# [34] = locus YGL173C, strain kem1, active compounds read low
# [35] = locus YGL227W, strain vid30, active compounds read low
# [36] = locus YGL240W, strain doc1, active compounds read low
# [37] = locus YGL253W, strain hxk2, active compounds read low
# [38] = locus YHR013C, strain ard1, active compounds read low
# [39] = locus YHR027C, strain rpn1, active compounds read low
# [40] = locus YHR030C, strain SLT2, active compounds read low
# [41] = locus YHR079C, strain IRE1, active compounds read low
# [42] = locus YHR142W, strain chs7, active compounds read low
# [43] = locus YJL092W, strain hpr5, active compounds read low
# [44] = locus YJL095W, strain BCK1 (second series), active compounds read low
# [45] = locus YJL095W, strain BCK1, active compounds read low
# [46] = locus YJL115W, strain asf1, active compounds read low
# [47] = locus YJL129C, strain trk1, active compounds read low
# [48] = locus YJL154C, strain vps35, active compounds read low
# [49] = locus YJL164C, strain tpk1, active compounds read low
# [50] = locus YJL166W, strain qcr8, active compounds read low
# [51] = locus YJR066W, strain TOR1, active compounds read low
# [52] = locus YKL160W, strain elf1, active compounds read low
# [53] = locus YKR026C, strain gcn3, active compounds read low
# [54] = locus YKR091W, strain srl3, active compounds read low
# [55] = locus YLL001W, strain dnm1, active compounds read low
# [56] = locus YLL026W, active compounds read low
# [57] = locus YLL041C, strain sdh2, active compounds read low
# [58] = locus YLR027C, strain aat2, active compounds read low
# [59] = locus YLR113W, strain HOG1, active compounds read low
# [60] = locus YLR221C, strain rsa3, active compounds read low
# [61] = locus YLR258W, strain gsy2, active compounds read low
# [62] = locus YLR262C, strain YPT6 (second series), active compounds read low
# [63] = locus YLR320W, strain mms22, active compounds read low
# [64] = locus YLR342W, strain FKS1, active compounds read low
# [65] = locus YLR357W, strain rsc2, active compounds read low
# [66] = locus YLR370C, strain arc18, active compounds read low
# [67] = locus YLR384C, strain iki3, active compounds read low
# [68] = locus YML120C, strain ndi1, active compounds read low
# [69] = locus YMR058W, strain fet3, active compounds read low
# [70] = locus YMR125W, strain sto1, active compounds read low
# [71] = locus YMR129W, active compounds read low
# [72] = locus YMR205C, strain PFK2, active compounds read low
# [73] = locus YMR231W, strain pep5, active compounds read low
# [74] = locus YNL071W, strain lat1, active compounds read low
# [75] = locus YNL183C, strain NPR1, active compounds read low
# [76] = locus YNL209W, strain ssb2, active compounds read low
# [77] = locus YNL248C, strain rpa49, active compounds read low
# [78] = locus YNL322C, strain KRE1 (second series), active compounds read low
# [79] = locus YNR049C, strain mso1, active compounds read low
# [80] = locus YOR001W, strain rrp6, active compounds read low
# [81] = locus YOR070C, strain gyp1, active compounds read low
# [82] = locus YOR080W, strain dia2, active compounds read low
# [83] = locus YOR083W, strain WHI5, active compounds read low
# [84] = locus YOR106W, strain vam3, active compounds read low
# [85] = locus YOR231W, strain MKK1, active compounds read low
# [86] = locus YOR265W, strain rbl2, active compounds read low
# [87] = locus YOR270C, strain vph1, active compounds read low
# [88] = locus YOR290C, strain snf2, active compounds read low
# [89] = locus YPL051W, strain arl3, active compounds read low
# [90] = locus YPL078C, strain atp4, active compounds read low
# [91] = locus YPL106C, strain sse1, active compounds read low
# [92] = locus YPL240C, strain hsp82, active compounds read low
# [93] = locus YPL256C, strain CLN2, active compounds read low
compound,measurement,setting,value
C#C[C@]1(O)CCC2C3CCc4cc(OC)ccc4C3CC[C@@]21C (some centres undefined),normalized growth,[1],1.02
same,normalized growth,[2],0.956
same,normalized growth,[3],0.987
same,normalized growth,[4],0.968
same,normalized growth,[5],0.933
same,normalized growth,[6],0.913 (active)
same,normalized growth,[7],0.959
same,normalized growth,[8],0.953
same,normalized growth,[9],0.967
same,normalized growth,[10],0.923
same,normalized growth,[11],0.912 (active)
same,normalized growth,[12],0.937
same,normalized growth,[13],0.976
same,normalized growth,[14],0.972
same,normalized growth,[15],0.985
same,normalized growth,[16],0.982
same,normalized growth,[17],0.982
same,normalized growth,[18],1.01
same,normalized growth,[19],0.839 (active)
same,normalized growth,[20],0.949
same,normalized growth,"locus YDR195W, strain ref2",1.01
same,normalized growth,[21],0.994
same,normalized growth,[22],0.983
same,normalized growth,[23],0.998
same,normalized growth,[24],0.614 (active)
same,normalized growth,[25],0.984
same,normalized growth,[26],0.968
same,normalized growth,[27],0.972
same,normalized growth,[28],0.991
same,normalized growth,[29],0.99
same,normalized growth,[30],0.969
same,normalized growth,[31],0.923
same,normalized growth,[32],0.962
same,normalized growth,[33],0.972
same,normalized growth,[34],0.98
same,normalized growth,[35],0.987
same,normalized growth,[36],0.963
same,normalized growth,[37],0.912
same,normalized growth,[38],0.926
same,normalized growth,[39],0.987
same,normalized growth,[40],0.974
same,normalized growth,[41],0.987
same,normalized growth,[42],0.866 (active)
same,normalized growth,[43],0.96
same,normalized growth,[44],0.975
same,normalized growth,[45],0.975
same,normalized growth,[46],0.988
same,normalized growth,[47],0.965
same,normalized growth,[48],0.983
same,normalized growth,[49],0.923
same,normalized growth,[50],0.923
same,normalized growth,"locus YJL187C, strain SWE1, active compounds read low",0.987
same,normalized growth,[51],0.933
same,normalized growth,[52],0.913
same,normalized growth,[53],0.988
same,normalized growth,[54],0.975
same,normalized growth,[55],0.903
same,normalized growth,[56],0.979
same,normalized growth,[57],0.986
same,normalized growth,[58],0.969
same,normalized growth,[59],0.931
same,normalized growth,[60],0.912
same,normalized growth,[61],0.956
same,normalized growth,[62],0.798 (active)
same,normalized growth,[63],0.902
same,normalized growth,[64],0.952
same,normalized growth,[65],0.909
same,normalized growth,[66],0.966
same,normalized growth,[67],0.986
same,normalized growth,[68],0.933
same,normalized growth,[69],0.935
same,normalized growth,[70],0.951
same,normalized growth,[71],0.977
same,normalized growth,[72],0.923
same,normalized growth,[73],0.993
same,normalized growth,[74],0.89 (active)
same,normalized growth,[75],0.917
same,normalized growth,[76],0.974
same,normalized growth,[77],0.951
same,normalized growth,[78],0.964
same,normalized growth,[79],0.983
same,normalized growth,[80],1
same,normalized growth,[81],0.951
same,normalized growth,[82],0.999
same,normalized growth,[83],0.919
same,normalized growth,[84],0.969
same,normalized growth,[85],0.958
same,normalized growth,[86],0.969
same,normalized growth,[87],0.949
same,normalized growth,[88],0.874
same,normalized growth,[89],0.923
same,normalized growth,[90],0.902
same,normalized growth,[91],0.913
same,normalized growth,[92],0.985
same,normalized growth,[93],0.973
C[C@]12CCC3c4ccc(OS(=O)(=O)O)cc4CCC3C1CCC2=O (some centres undefined),normalized growth,[1],0.957
same,normalized growth,[2],1.01
same,normalized growth,[3],0.986
same,normalized growth,[4],0.967
same,normalized growth,[5],1.02
same,normalized growth,[6],0.987
same,normalized growth,[7],1
same,normalized growth,[8],1.01
same,normalized growth,[9],0.999
same,normalized growth,[10],0.998
same,normalized growth,[11],0.986
same,normalized growth,[12],1.01
same,normalized growth,[13],0.995
same,normalized growth,[14],0.998
same,normalized growth,[15],0.978
same,normalized growth,[16],1
same,normalized growth,[17],0.995
same,normalized growth,[18],0.989
same,normalized growth,[19],0.976
same,normalized growth,[20],1
same,normalized growth,"locus YDR195W, strain ref2",0.999
same,normalized growth,[21],1
same,normalized growth,[22],0.993
same,normalized growth,[23],1
same,normalized growth,[24],0.923
same,normalized growth,[25],0.998
same,normalized growth,[26],1.01
same,normalized growth,[27],1.03
same,normalized growth,[28],0.993
same,normalized growth,[29],0.962
same,normalized growth,[30],0.959
same,normalized growth,[31],1
same,normalized growth,[32],1.02
same,normalized growth,[33],1
same,normalized growth,[34],0.97
same,normalized growth,[35],0.981
same,normalized growth,[36],0.983
same,normalized growth,[37],0.996
same,normalized growth,[38],0.939
same,normalized growth,[39],1.01
same,normalized growth,[40],0.961
same,normalized growth,[41],0.961
same,normalized growth,[42],0.983
same,normalized growth,[43],1
same,normalized growth,[44],0.977
same,normalized growth,[45],0.992
same,normalized growth,[46],0.995
same,normalized growth,[47],0.958
same,normalized growth,[48],0.974
same,normalized growth,[49],0.996
same,normalized growth,[50],1.01
same,normalized growth,[51],0.942
same,normalized growth,[52],0.928
same,normalized growth,[53],1
same,normalized growth,[54],0.991
same,normalized growth,[55],1.02
same,normalized growth,[56],1.02
same,normalized growth,[57],0.991
same,normalized growth,[58],1.01
same,normalized growth,[59],1.02
same,normalized growth,[60],1.04
same,normalized growth,[61],1
same,normalized growth,[62],0.984
same,normalized growth,[63],1.01
same,normalized growth,[64],0.971
same,normalized growth,[65],0.983
same,normalized growth,[66],1.01
same,normalized growth,[67],0.981
same,normalized growth,[68],1
same,normalized growth,[69],1.01
same,normalized growth,[70],0.97
same,normalized growth,[71],1.01
same,normalized growth,[72],1
same,normalized growth,[73],0.995
same,normalized growth,[74],1.02
same,normalized growth,[75],0.975
same,normalized growth,[76],0.985
same,normalized growth,[77],0.89
same,normalized growth,[78],0.948
same,normalized growth,[79],0.99
same,normalized growth,[80],1.03
same,normalized growth,[81],0.987
same,normalized growth,[82],0.991
same,normalized growth,[83],0.912
same,normalized growth,[84],0.971
same,normalized growth,[85],1
same,normalized growth,[86],1.01
same,normalized growth,[87],0.917
same,normalized growth,[88],0.977
same,normalized growth,[89],0.987
same,normalized growth,[90],0.965
same,normalized growth,[91],0.968
same,normalized growth,[92],0.999
same,normalized growth,[93],0.982
